# Experimental data taken from the supplement of paper PMC8728848.
# Only a selection was taken, and the strongest signals are over-represented in it overall.
# B1: SP16664B-bot-474-25-474 (Bacteroides ovatus) (protein)
# chain: CEEDIEIGNKIDESSYLASTQLSGLLLDENTNKNSSVIELRNNEYSTNVVFRLSKLPQKGVDVQIAVEESYAAIYNTIHETDFEVFPAANVKIANNGTFVLAPDDKVTPSVKVTLTAFDGMEEDKTYIVPLTVTSSTEGVTFTETSKHMVLLVQDYRNKPNTNKGEDAVQTVLYFEVNDTNPLNALEFLTESGKYFFDHIVLFAANINWDPEKQRVYLANNENVQFLLDNNDKYLQPLRKAGMKIIISILGNHDEAGVAQLSDMGAREFARELAAYCRAYNLDGVAFDDEYSNSPDLSNPWLASPSAYAGSRLMYECKAVMPEKIVSLYNLGNMYSSSLQVIDGIEPGQYCDYAVADYGGAAGPGTGMTLKQCAGMSIELRRGSGNSSESTARSRKEAGYGYYMFFALDPSLYGSQVYRCQSVCKGLYDETLVYPSYYYKKNSTEREAIN
# Tests used:
# Experiment in all cases: glycan array binding signal (z-score within array); higher = stronger binding
# Settings in all cases: glycan notation: IUPAC condensed, linker removed
# [1] = molecular target: Gal(b1-4)GlcNAc(b1-3)Gal(b1-4)GlcNAc(b1-3)GalNAc
# Summary of the method: (§1)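 Columns mapping to the same glycan were averaged after glycan names were converted to IUPAC-condensed notation. The data come from 3228 arrays in the Consortium for Functional Glycomics database, limited to those with an available protein sequence. Binding is reported as a within-array Z-score averaged across arrays of one protein sequence and across linkers.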
# [2] = molecular target: Gal(b1-4)GlcNAc(b1-3)Gal(b1-4)GlcNAc(b1-6)[Gal(b1-3)]GalNAc
# Summary of the method: as §1
# Gal(b1-6)Gal = molecular target: Gal(b1-6)Gal
# Summary of the method: as §1
# [3] = molecular target: Gal3S(b1-4)[Fuc(a1-3)]GlcNAc6S
# Summary of the method: as §1
# Gal3S4S(b1-4)GlcNAc = molecular target: Gal3S4S(b1-4)GlcNAc
# Summary of the method: as §1
# Gal4S6S(b1-4)GlcNAc = molecular target: Gal4S6S(b1-4)GlcNAc
# Summary of the method: as §1
# Gal6S(b1-3)GlcNAc = molecular target: Gal6S(b1-3)GlcNAc
# Summary of the method: as §1
# Gal6S(b1-3)GlcNAc6S = molecular target: Gal6S(b1-3)GlcNAc6S
# Summary of the method: as §1
# Gal6S(b1-4)Glc = molecular target: Gal6S(b1-4)Glc
# Summary of the method: as §1
# Gal6S(b1-4)Glc6S = molecular target: Gal6S(b1-4)Glc6S
# Summary of the method: as §1
# Gal6S(b1-4)GlcNAc6S = molecular target: Gal6S(b1-4)GlcNAc6S
# Summary of the method: as §1
# Glc(a1-4)Glc = molecular target: Glc(a1-4)Glc
# Summary of the method: as §1
# [4] = molecular target: GlcNAc(a1-4)Gal(b1-4)GalNAc
# Summary of the method: as §1
# [5] = molecular target: GlcNAc(a1-4)Gal(b1-4)GlcNAc(b1-3)Gal(b1-4)GlcNAc(b1-3)Gal(b1-4)GlcNAc
# Summary of the method: as §1
# [6] = molecular target: GlcNAc(a1-4)Gal(b1-4)GlcNAc(b1-3)Gal(b1-4)[Fuc(a1-3)]GlcNAc(b1-3)Gal(b1-4)[Fuc(a1-3)]GlcNAc
# Summary of the method: as §1
# [7] = molecular target: GlcNAc(b1-2)[GlcNAc(b1-4)]Man(a1-3)[GlcNAc(b1-2)Man(a1-6)]Man(b1-4)GlcNAc(b1-4)GlcNAc
# Summary of the method: as §1
# [8] = molecular target: GlcNAc(b1-3)Gal(b1-4)GlcNAc(b1-2)Man(a1-3)[GlcNAc(b1-3)Gal(b1-4)GlcNAc(b1-2)Man(a1-6)]Man(b1-4)GlcNAc(b1-4)[Fuc(a1-6)]GlcNAc
# Summary of the method: as §1
# [9] = molecular target: GlcNAc(b1-3)Gal(b1-4)GlcNAc(b1-3)Gal(b1-4)GlcNAc(b1-2)Man(a1-3)[GlcNAc(b1-3)Gal(b1-4)GlcNAc(b1-3)Gal(b1-4)GlcNAc(b1-2)Man(a1-6)]Man(b1-4)GlcNAc(b1-4)[Fuc(a1-6)]GlcNAc
# Summary of the method: as §1
# [10] = molecular target: GlcNAc(b1-3)Gal(b1-4)GlcNAc(b1-3)Gal(b1-4)GlcNAc(b1-3)Gal(b1-4)GlcNAc(b1-2)[GlcNAc(b1-3)Gal(b1-4)GlcNAc(b1-3)Gal(b1-4)GlcNAc(b1-3)Gal(b1-4)GlcNAc(b1-6)]Man(a1-6)[GlcNAc(b1-3)Gal(b1-4)GlcNAc(b1-3)Gal(b1-4)GlcNAc(b1-3)Gal(b1-4)GlcNAc(b1-2)Man(a1-3)]Man(b1-4)GlcNAc(b1-4)[Fuc(a1-6)]GlcNAc
# Summary of the method: as §1
# [11] = molecular target: GlcNAc(b1-3)Gal(b1-4)GlcNAc(b1-3)Gal(b1-4)GlcNAc(b1-3)Gal(b1-4)GlcNAc(b1-3)Gal(b1-4)GlcNAc(b1-2)Man(a1-3)[GlcNAc(b1-3)Gal(b1-4)GlcNAc(b1-3)Gal(b1-4)GlcNAc(b1-3)Gal(b1-4)GlcNAc(b1-3)Gal(b1-4)GlcNAc(b1-2)Man(a1-6)]Man(b1-4)GlcNAc(b1-4)[Fuc(a1-6)]GlcNAc
# Summary of the method: as §1
# [12] = molecular target: GlcNAc(b1-3)Gal(b1-4)GlcNAc(b1-6)[Gal(b1-3)]GalNAc
# Summary of the method: as §1
# GlcNAc(b1-3)Man = molecular target: GlcNAc(b1-3)Man
# Summary of the method: as §1
# GlcNAc(b1-6)GalNAc = molecular target: GlcNAc(b1-6)GalNAc
# Summary of the method: as §1
# [13] = molecular target: Man(a1-2)Man(a1-2)Man(a1-6)[Man(a1-3)]Man
# Summary of the method: as §1
# [14] = molecular target: Man(a1-2)Man(a1-3)[Man(a1-2)Man(a1-6)]Man
# Summary of the method: as §1
# [15] = molecular target: Man(a1-2)Man(a1-3)[Man(a1-6)]Man(a1-6)[Man(a1-2)Man(a1-3)]Man(b1-4)GlcNAc(b1-4)GlcNAc
# Summary of the method: as §1
# Man(a1-6)Man = molecular target: Man(a1-6)Man
# Summary of the method: as §1
# MurNAc(b1-4)GlcNAc = molecular target: MurNAc(b1-4)GlcNAc
# Summary of the method: as §1
# [16] = molecular target: Neu5Ac(a2-3)Gal(b1-3)[Fuc(a1-4)]GlcNAc(b1-3)Gal(b1-4)[Fuc(a1-3)]GlcNAc
# Summary of the method: as §1
# [17] = molecular target: Neu5Ac(a2-3)Gal(b1-4)GlcNAc(b1-3)Gal(b1-3)GlcNAc
# Summary of the method: as §1
# [18] = molecular target: Neu5Ac(a2-3)Gal(b1-4)GlcNAc(b1-6)GalNAc
# Summary of the method: as §1
# [19] = molecular target: Neu5Ac(a2-3)Gal(b1-4)GlcNAc(b1-6)[Gal(b1-3)]GalNAc
# Summary of the method: as §1
# [20] = molecular target: Neu5Ac(a2-3)[GalNAc(b1-4)]Gal(b1-4)GlcNAc
# Summary of the method: as §1
# [21] = molecular target: Neu5Ac(a2-3)[GalNAc(b1-4)]Gal(b1-4)GlcNAc(b1-3)GalNAc
# Summary of the method: as §1
# [22] = molecular target: Neu5Ac(a2-6)Gal(b1-4)GlcNAc(b1-2)Man(a1-3)[Neu5Ac(a2-6)Gal(b1-4)GlcNAc(b1-2)Man(a1-6)]Man(b1-4)GlcNAc(b1-4)GlcNAc
# Summary of the method: as §1
# [23] = molecular target: Neu5Ac(a2-6)Gal(b1-4)GlcNAc(b1-3)GalNAc
# Summary of the method: as §1
# [24] = molecular target: Neu5Ac(a2-6)Gal(b1-4)GlcNAc(b1-6)[Gal(b1-3)]GalNAc
# Summary of the method: as §1
# [25] = molecular target: Neu5Ac9Ac(a2-3)Gal(b1-4)GlcNAc
# Summary of the method: as §1
# [26] = molecular target: Neu5Gc(a2-3)Gal(b1-3)[Fuc(a1-4)]GlcNAc
# Summary of the method: as §1
# [27] = molecular target: Neu5Gc(a2-3)Gal(b1-4)GlcNAc(b1-3)Gal(b1-4)GlcNAc(b1-2)Man(a1-3)[Neu5Gc(a2-3)Gal(b1-4)GlcNAc(b1-3)Gal(b1-4)GlcNAc(b1-2)Man(a1-6)]Man(b1-4)GlcNAc(b1-4)GlcNAc
# Summary of the method: as §1
# [28] = molecular target: Neu5Gc(b2-6)Gal(b1-4)GlcNAc
# Summary of the method: as §1
binder,measurement,setting,value
B1,glycan array binding signal (z-score),[1],1.54
same,glycan array binding signal (z-score),[2],0.334
same,glycan array binding signal (z-score),Gal(b1-6)Gal,-0.141
same,glycan array binding signal (z-score),[3],0.545
same,glycan array binding signal (z-score),Gal3S4S(b1-4)GlcNAc,0.303
same,glycan array binding signal (z-score),Gal4S6S(b1-4)GlcNAc,-0.008
same,glycan array binding signal (z-score),Gal6S(b1-3)GlcNAc,0.118
same,glycan array binding signal (z-score),Gal6S(b1-3)GlcNAc6S,0.522
same,glycan array binding signal (z-score),Gal6S(b1-4)Glc,-0.453
same,glycan array binding signal (z-score),Gal6S(b1-4)Glc6S,0.797
same,glycan array binding signal (z-score),Gal6S(b1-4)GlcNAc6S,-0.289
same,glycan array binding signal (z-score),Glc(a1-4)Glc,-0.119
same,glycan array binding signal (z-score),[4],0.293
same,glycan array binding signal (z-score),[5],-0.159
same,glycan array binding signal (z-score),[6],4.58
same,glycan array binding signal (z-score),[7],0.16
same,glycan array binding signal (z-score),[8],0.352
same,glycan array binding signal (z-score),[9],11.2
same,glycan array binding signal (z-score),[10],0.018
same,glycan array binding signal (z-score),[11],0.334
same,glycan array binding signal (z-score),[12],1.57
same,glycan array binding signal (z-score),GlcNAc(b1-3)Man,0.501
same,glycan array binding signal (z-score),GlcNAc(b1-6)GalNAc,-0.234
same,glycan array binding signal (z-score),[13],-0.417
same,glycan array binding signal (z-score),[14],-0.568
same,glycan array binding signal (z-score),[15],-0.368
same,glycan array binding signal (z-score),Man(a1-6)Man,0.198
same,glycan array binding signal (z-score),MurNAc(b1-4)GlcNAc,-0.181
same,glycan array binding signal (z-score),[16],0.654
same,glycan array binding signal (z-score),[17],-0.055
same,glycan array binding signal (z-score),[18],-0.362
same,glycan array binding signal (z-score),[19],-0.456
same,glycan array binding signal (z-score),[20],-0.21
same,glycan array binding signal (z-score),[21],0.051
same,glycan array binding signal (z-score),[22],-0.081
same,glycan array binding signal (z-score),[23],-0.034
same,glycan array binding signal (z-score),[24],-0.15
same,glycan array binding signal (z-score),[25],-0.181
same,glycan array binding signal (z-score),[26],-0.071
same,glycan array binding signal (z-score),[27],-0.304
same,glycan array binding signal (z-score),[28],0.041
